Test results taken from PubChem BioAssay (NCI).
Where “and” joins values, the source holds several entries; their conditions need not be identical. Equal values may be shown once. Compounds without any hit were thinned out: in the full panel of roughly 83,000, 20% have a hit.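 Cell lines were cultured in 96-well plates, exposed to a single compound concentration, and assessed for percent growth 48 hours later.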 Calls of active or inactive are those of the source.

Each compound was assayed on MOLT-4 leukemia (assay: NCI-60 one-dose screen, 48 h (100 = growth as untreated, 0 = no growth, -100 = all killed)). Conditions: 10 µM unless noted.
Experimental: Growth inhibition of the MOLT-4 human tumor cell line is measured as a screen for anti-cancer activity. Cells are grown in 96 well plates and exposed to the test compound for 48 hours. Compounds are tested at a single concentration, which is 10^-5 M for most compounds. The reported endpoint is percent growth (GI% or GIPRCNT), where numbers from 0 - 100% represent growth inhibition, and numbers from -100% - 0 represent cell death. For example, a value of 40 represents 60% growth inhibition. A value of 0 means no net growth occurred over the course of the experiment. A value of -40 indicates 40% of cells at the beginning of the experiment died by the end of the experiment. A value of -100 means all cells are dead at the end of the experiment.
NCI-60 Human Tumor Cell Lines Screen was performed using the standard one-dose NCI protocol, which is described in more detail at https://dtp.cancer.gov/discovery_development/nci-60/default.htm.
Compounds with GIPRCNT values below 10 were considered active. Activity score was based on GIPRCNT using the following formula: […]
Score is 0 for GIPRCNT values of 100 or above, 50 for GIPRCNT values of 0, and 100 for GIPRCNT values of -100.

| Structure (SMILES) | growth |
| --- | --- |
| Nc1[nH]nc(Nc2ccccc2)c1-c1nc2ccccc2s1 | 4.06% (active) |
| COc1cc(/C=C/C(=O)c2ccc(NC(=O)CSc3nnc(-c4cc(-c5ccccc5)nc5ccccc45)n3-c3ccccc3)cc2)cc(OC)c1OC | 52.7% (inactive) |
| CCN(CC)CC#CCOC(=O)[C@]1(C)CCC[C@]2(C)c3ccc(C(C)C)cc3CC[C@@H]12 | 82.9% (inactive) |
| CC1=C2[C@@H](CC1)[C@]1(C)O[C@@](C(C)C)(C[C@H]1OC(=O)CO)[C@H]2OC(=O)C1CC1c1ccccc1 (stereo not given in full) | 75.6% (inactive) |
| COc1ccc(-c2nnc3n(C)c(=O)c4ccccc4n23)cc1O | 32.5% (inactive) |
| COc1ccc(Cn2cc(C(=O)Nc3cccnc3Nc3ccccc3)nn2)cc1 | 93.5% (inactive) |
| CN1Cn2c(ccc2C(F)(F)F)C(=O)CS1(=O)=O | 101% (inactive) |
| COc1ccc2c(c1)CCNC21C(=O)Nc2c(Br)cc(Br)cc21 (stereo not given) | 95.9% (inactive) |
| COc1cc2cc(NCc3ccncc3)nc(C)c2cc1OC | 109% (inactive) |
| CCCNNC(=O)/C=C/c1ccc(CNCCc2c(C)[nH]c3ccccc23)cc1 | 13.3% [2.5 µM] (inactive) |
| COc1cc(/C=C(/c2ccccc2)[N+](=O)[O-])c(OC)c2c1OCO2 | -10.5% (active) |
| C[C@]12CCc3c(ccc4cc(O)ccc34)[C@@H]1C[C@H](O)[C@@H]2O | 102% (inactive) |
| CCCCC1=C(Br)C(=O)c2nc(C)ccc2C1=O | 21.3% (inactive) |
| CCOC(=O)c1nc2c3ccccc3cnn2c1C(=O)c1ccc(OC)cc1 | 88.7% (inactive) |
| O=C(Nc1ccccc1C(=O)N/N=C(\c1ccccc1)c1ccccn1)c1ccccc1 | 2.47% (active) |
| C=CCNC(=O)Cc1c(-c2ccc(OC)cc2)oc2c(OC)c3c(c(OC)c12)OCO3 | 99.7% (inactive) |
| O=C(Cc1ccc(F)cc1)c1ccccc1 | 93.1% (inactive) |
| COc1cc2c(cc1OCCCOC1=C=C=C(c3ccc4c(c3)c3cc(-c5ccc(OCCCOc6cc7c(cc6OC)C(=O)N6CCC[C@H]6C=N7)cc5)ccc3n4S(=O)(=O)c3ccc(C)cc3)C=C1)N=C[C@@H]1CCCN1C2=O | -11.6% (active) |
| O=C1/C(=C/c2cn(-c3ccccc3)nc2-c2ccccc2)SC(=S)N1c1ccc(Cl)cc1 | 74.7% (inactive) |
| NNCCc1ccccc1 | 104% (inactive) and 96.4% (inactive) |

| Structure (SMILES) | growth |
| --- | --- |
| C=C1CCC2C3(C)COC(c4ccc(NC(C)=O)cc4)OC3CCC2(C)C1C/C=C1/C(=O)OCC1O (stereo not given) | 26.7% (inactive) |
| CCOC(=O)c1ccc(Nc2ncnc3c2cnn3-c2cccc(F)c2)cc1 | 99.2% (inactive) |
| C/C=C(/C)C(=O)O[C@@H]1CC(C)(C)CC2C34OC(=O)[C@@]21CC[C@@]3(C)[C@]1(C)CCC2C(C)(C)C(=O)CC[C@]2(C)C1C[C@@H]4Cl (stereo not given in full) | 99.6% (inactive) |
| Cc1nn(-c2nc(-c3cc4ccccc4oc3=O)cs2)c(C)c1N=Nc1ccccc1 | 100% (inactive) |
| C=C(CNCCc1ccc(O)cc1)[C@@H]1CC[C@]2(CO)CC[C@]3(C)[C@H](CC[C@@H]4[C@@]5(C)CCC(NCCc6ccc(O)cc6)C(C)(C)[C@@H]5CC[C@]43C)[C@@H]12 (stereo not given in full) | -49.1% (active) |
| Nc1ncnc2c1C(c1ccc([N+](=O)[O-])cc1)c1sc3c(F)cccc3c1O2 (stereo not given) | 93.4% (inactive) |
| O=C([C@H]1C[C@H]1c1ccc(S(F)(F)(F)(F)F)cc1)N1CCN(c2cc(Cl)ccc2C(F)(F)F)CC1 | 76.9% (inactive) |
| Cn1cc(-c2csc(-c3cn(CCOC(N)=O)c4ccccc34)n2)c2cccnc21 | 69.1% (inactive) |
| O=C1C=C(Nc2ccccc2)c2ncccc2C1=O | -49.6% (active) |
| Nc1ncc(-c2ccc3ncnc(N4CCc5ccc(Cl)cc54)c3c2)cc1C(F)(F)F | 7.2% (active) |
| COc1ccc(-c2[nH]c3ccccc3c2-c2ccc(OC)cc2)cc1 | 49.9% (inactive) |
| CN(C)CCCn1c2nc(=O)[nH]c(=O)c-2nc2cc(Cl)c(Cl)cc21 | 64.8% (inactive) |
| COc1ccc(/C=C(\C#N)c2cc3ccccc3[nH]2)cc1 | 24.4% (inactive) |
| COc1cc(C=O)ccc1Oc1ccc([N+](=O)[O-])cc1[N+](=O)[O-] | 100% (inactive) |
| CC1=C2[C@@H](CC1)[C@]1(C)O[C@@](C3CC3)(C[C@H]1OC(=O)CO)[C@H]2OC(=O)/C=C/c1ccccc1 | 77.6% (inactive) |
| O=C(CCl)N(O)c1ccc(/C=C/c2ccccc2)cc1 | 7.08% (active) and 12.4% (inactive) |
| C=C1C(=O)O[C@H]2[C@H]1CC/C(COC(=O)NCc1ccc(Cn3c(=O)sn(CCCI)c3=O)cc1)=C\CC[C@@]1(C)O[C@@H]21 | 9.74% (active) |
| Nc1ccc(-c2nc3ccc4[nH]ncc4c3c3c2CCCC3)cc1F | 18.5% (inactive) |
| C=C(CN1CC=CCC1)[C@@H]1CC[C@]2(COC(C)=O)CC[C@]3(C)[C@H](CC[C@@H]4[C@@]5(C)CC[C@H](O)C(C)(C)[C@@H]5CC[C@]43C)[C@@H]12 | 92.4% (inactive) |
| CC1=CC=C(NC(=O)/C=C/c2ccccc2)CC1Nc1nccc(-c2cccnc2)n1 (stereo not given) | 26% (inactive) |
